For twelve compounds, outcome and AC50 results are on record in PubChem BioAssay (EPA / NIEHS).

Experiment [1] deals with Luciferin 4-monooxygenase (Photinus pyralis) (UniProt P08659). The experiment can be described thus: CCTE_Simmons_QuantiLum_inhib_2: CCTE's Firefly Luciferase Inhibition Assay, Simmons Lab (AID 2283767).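 For AC50: potency for inhibitors that lower luciferase luminescence relative to DMSO.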 In outline:
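Cell-free recombinant firefly luciferase (5 ng/well) in 200mM potassium phosphate with 1 mg/ml BSA, 30 min at 37C with 8 concentrations from 5 nM to 87.5 uM [final], 0.5% DMSO. Luminescence read after D-luciferin (150uM)/dATP (147uM) reagent injection, pH 7.8; triplicates.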

The test system of experiment [2] is zebrafish Androgen Receptor (AR), gene 100005148. Description: ATG_zfAR_XSP1: Attagene TRANS-FACTORIAL Multi-Species (XSP1) HepG2 Assay for zebrafish Androgen Receptor (AR) (AID 2283771). The method, boiled down: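 HepG2 cells were transiently transfected with a zebrafish AR-GAL4 reporter system and partially stimulated with 3 nM 6-alpha-fluorotestosterone. Reporter mRNA was measured after 24 h dosing by RT-PCR with capillary electrophoresis, and gain-of-signal was fitted relative to DMSO.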

The target of experiment [3] is zebrafish Estrogen Receptor (ESR1), esr1 (gene 259252) (UniProt P57717). Description: ATG_zfER1_XSP1: Attagene TRANS-FACTORIAL Multi-Species (XSP1) HepG2 Assay for zebrafish Estrogen Receptor (ESR1) (AID 2283772). The method, boiled down: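 Exogenous chimeric receptor-GAL4 activity is measured in transiently transfected human HepG2 liver cells after 24 h compound exposure. Reporter transcripts are detected by RT-PCR and fluorescent capillary electrophoresis, analysed for signal gain relative to DMSO.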

In experiment [4] the test system is zebrafish Estrogen Receptor (ESR2B), gene 317733. The experiment can be described thus: ATG_zfER2b_XSP1: Attagene TRANS-FACTORIAL Multi-Species (XSP1) HepG2 Assay for zebrafish Estrogen Receptor (ESR2B) (AID 2283773). The method, boiled down:
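HepG2 cells transiently transfected with multiple GAL4-UAS reporter units expressing chimeric zebrafish ER2b-Gal4; 24 h chemical exposure with 3 nM 6-alpha-fluorotestosterone present. Reporter mRNA measured by RT-PCR and capillary electrophoresis; gain of signal fitted versus DMSO.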

The subject of experiment [5] is frog Estrogen Receptor (ESR2), gene 100174814. The experiment can be described thus: ATG_frER2_XSP1: Attagene TRANS-FACTORIAL Multi-Species (XSP1) HepG2 Assay for frog Estrogen Receptor (ESR2) (AID 2283774). In outline: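 HepG2 cells transiently transfected with GAL4-UAS multiplexed reporter units expressing chimeric NR-Gal4 proteins; reporter mRNA measured 24 h after dosing by RT-PCR, FAM labeling, HpaI digestion and capillary electrophoresis. Gain-of-signal relative to DMSO; 3 nM 6-alpha-fluorotestosterone present.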

Experiment [6] in a line: ACEA_AR_agonist_AUC_viability: ACEA Biosciences xCELLigence Real-Time Cell Analysis on Androgen Receptor Agonism for Viability (AID 2283775).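 For AC50: viability read 80 hours after compound addition.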 In outline:
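Real-time impedance tracking of 22Rv1 growth, readings every 5 min for 5 h then hourly; area-under-curve viability endpoint at 80 hours, relative to DMSO. Compounds at eight concentrations, 1:4 steps, top 100 uM, n = 2.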

The nature of experiment [7]: ACEA_AR_antagonist_AUC_viability: ACEA Biosciences xCELLigence Real-Time Cell Analysis on Androgen Receptor Antagonism for Viability (AID 2283776).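 Note: 22Rv1 human prostate cancer cells growing on impedance electrode plates; hits lower the growth signal relative to DMSO meaning cytotoxicity.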 The method, boiled down: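 Viability endpoint from label-free cell-index monitoring: 22Rv1 cultures treated with an eight-point 1:4 dilution series starting at 100 uM final, AUC at 80 h fitted against DMSO.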
Experiment [8] has as its system frog Estrogen Receptor (ESR1), gene 398734. The experiment can be described thus: ATG_frER1_XSP1: Attagene TRANS-FACTORIAL Multi-Species (XSP1) HepG2 Assay for frog Estrogen Receptor (ESR1) (AID 2283777). The method, boiled down:
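Read-out: fluorescent reporter mRNA via RT-PCR, HpaI digestion and capillary electrophoresis, after 24 h chemical exposure of transiently transfected human HepG2 cells expressing exogenous NR-Gal4 chimeras. DMSO served as baseline for positive-direction fitting.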

For experiment [9], the system named is zebrafish Estrogen Receptor (ESR2A), gene 317734. Description: ATG_zfER2a_XSP1: Attagene TRANS-FACTORIAL Multi-Species (XSP1) HepG2 Assay for zebrafish Estrogen Receptor (ESR2A) (AID 2283778). In outline:
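HepG2 cells transiently transfected with multiplexed GAL4-UAS reporter units and chimeric NR-GAL4 receptors; 24 h compound exposure with 3 nM 6-alpha-fluorotestosterone present. Reporter mRNA quantified by RT-PCR and capillary electrophoresis, gain-of-signal fitted relative to DMSO.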

Experiment [10] concerns the target chicken Estrogen Receptor (ESR1), ESR1 (gene 396099) (UniProt P06212). Description: ATG_chERa_XSP1: Attagene TRANS-FACTORIAL Multi-Species (XSP1) HepG2 Assay for chicken Estrogen Receptor (ESR1) (AID 2283779). In outline:
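HepG2 cells transiently transfected with multiplexed GAL4-UAS reporter units expressing chimeric NR-Gal4 proteins; 3 nM 6-alpha-fluorotestosterone present. Reporter mRNA measured 24 h after dosing by RT-PCR, FAM labelling, HpaI digest and capillary electrophoresis; gain of signal versus DMSO.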

Experiment [11] addresses Estrogen receptor (Homo sapiens) (UniProt P03372). The experiment can be described thus: ATG_hERa_XSP1: Attagene TRANS-FACTORIAL Multi-Species (XSP1) HepG2 Assay for human Estrogen Receptor (ESR1) (AID 2283780). The method, boiled down: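 HepG2 cells transiently transfected with GAL4-UAS reporter units and chimeric NR-Gal4 constructs; 24 h after dosing, reporter mRNA quantified by RT-PCR and capillary electrophoresis. Medium contained 3 nM 6-alpha-fluorotestosterone; activity fitted as gain-of-signal versus DMSO.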

Experiment [12] has as its system turtle Estrogen Receptor (ESR1), gene 101933533. Description: ATG_trERa_XSP1: Attagene TRANS-FACTORIAL Multi-Species (XSP1) HepG2 Assay for turtle Estrogen Receptor (ESR1) (AID 2283781). In outline: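 HepG2 cells transiently transfected with GAL4-UAS reporter units and chimeric NR-Gal4 constructs, dosed for 24 h with 3 nM 6-alpha-fluorotestosterone present. Reporter mRNA was quantified by RT-PCR, fluorescent labelling and capillary electrophoresis, with gain of signal fitted relative to DMSO.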

Experiment [13] can be described thus: ArunA_Migration_hNP: ArunA Biomedical's Oris Neuroprogenitor (hNP) Cell Migration Assay (AID 2283754). In outline: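 Human H9-derived hNP1 neuroprogenitors on Matrigel with LIF/bFGF, plated around seeding stoppers for 16 h at 37C; stoppers removed at start of 72 h chemical exposure. Calcein-AM staining, fluorescence 494/517 nm in detection zone; loss-of-signal vs DMSO; cytochalasin D control.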

A short description of experiment [14]: ArunA_NOG_BranchPointsPerNeurite: ArunA Biomedical's Neurite Outgrowth (NOG) Assay for Branch Points Per Neurite (AID 2283759). The method, boiled down:
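Automated image analysis traced neurites (processes >10 um) from valid cell bodies after Hoechst and βIII-tubulin staining. hNN cells from H9 embryonic stem cells, 48 h exposure. Fitted bidirectionally against DMSO.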

Experiment [15] can be described thus: ArunA_Migration_hNC: ArunA Biomedical's Oris Neural Crest (hNC) Cell Migration Assay (AID 2283755). In outline:
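Human H9-derived neural crest stem cells, 60,000/well on Matrigel, 16 h at 37C, then 72 h chemical exposure after seeding-stopper removal. Migration into detection zone read as calcein-AM fluorescence (ex494/em517), relative to DMSO.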

Experiment [16] in a line: ArunA_NOG_NucleusCount: ArunA Biomedical's Neurite Outgrowth (NOG) Assay for Nucleus Count (AID 2283756). In outline:
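Human H9-derived differentiated neurons were exposed for 48 h right after seeding. Hoechst-stained nuclei gated by size and intensity were counted by automated high-content imaging as viable neurons. Loss of signal vs DMSO.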

Experiment [17] in a line: ArunA_NOG_NeuriteLength: ArunA Biomedical's Neurite Outgrowth (NOG) Assay for Neurite Length (AID 2283757). The method, boiled down:
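Differentiated human H9-derived neurons were exposed for 48 h from seeding, then stained with Hoechst and βIII-tubulin. Automated high-content imaging gave total neurite length per valid neuron, counting processes >10 um. Loss of signal was scored versus DMSO.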

Experiment [18] in a line: ArunA_NOG_NeuritesPerNeuron: ArunA Biomedical's Neurite Outgrowth (NOG) Assay for Neurites Per Neuron (AID 2283758). The method, boiled down:
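Differentiated human H9-derived neurons exposed to chemicals for 48 h from seeding, then stained with Hoechst and βIII-tubulin/DyLight 488. Automated imaging counted neurites (processes >10 um) per valid neuron; loss of signal versus DMSO scored.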

Several values for one entry are separate records, joined by “and”; a condition that tells them apart may be missing. Identical values can stand only once. Inconclusive results are not listed. The source holds several records for some structures; these can differ, active in one and inactive in another. Activity calls are given as the source filed them. Rule for the calls: active = hit-call score of the fitted dose curve at least 0.9, where 1 is the maximum; inconclusive = response in the unintended direction; inactive = score below 0.9.

Luciferin 4-monooxygenase (Photinus pyralis), sequence (P08659 whole entry, looked up): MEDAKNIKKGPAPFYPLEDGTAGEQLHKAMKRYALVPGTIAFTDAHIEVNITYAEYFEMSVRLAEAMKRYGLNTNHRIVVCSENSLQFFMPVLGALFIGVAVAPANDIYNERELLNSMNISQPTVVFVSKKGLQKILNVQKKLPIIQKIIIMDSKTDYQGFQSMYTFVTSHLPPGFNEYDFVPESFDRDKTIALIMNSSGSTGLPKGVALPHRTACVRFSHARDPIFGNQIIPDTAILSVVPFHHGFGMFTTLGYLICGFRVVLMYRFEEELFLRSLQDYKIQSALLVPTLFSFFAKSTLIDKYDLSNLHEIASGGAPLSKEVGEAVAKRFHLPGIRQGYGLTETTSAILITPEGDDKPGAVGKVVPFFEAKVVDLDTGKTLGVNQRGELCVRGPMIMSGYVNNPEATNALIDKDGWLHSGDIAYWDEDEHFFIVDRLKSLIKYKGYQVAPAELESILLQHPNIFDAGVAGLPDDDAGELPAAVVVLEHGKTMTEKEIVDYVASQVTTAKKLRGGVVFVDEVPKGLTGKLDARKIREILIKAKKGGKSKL
Estrogen receptor (Homo sapiens), sequence (P03372 whole entry, looked up, the tested form may be a part): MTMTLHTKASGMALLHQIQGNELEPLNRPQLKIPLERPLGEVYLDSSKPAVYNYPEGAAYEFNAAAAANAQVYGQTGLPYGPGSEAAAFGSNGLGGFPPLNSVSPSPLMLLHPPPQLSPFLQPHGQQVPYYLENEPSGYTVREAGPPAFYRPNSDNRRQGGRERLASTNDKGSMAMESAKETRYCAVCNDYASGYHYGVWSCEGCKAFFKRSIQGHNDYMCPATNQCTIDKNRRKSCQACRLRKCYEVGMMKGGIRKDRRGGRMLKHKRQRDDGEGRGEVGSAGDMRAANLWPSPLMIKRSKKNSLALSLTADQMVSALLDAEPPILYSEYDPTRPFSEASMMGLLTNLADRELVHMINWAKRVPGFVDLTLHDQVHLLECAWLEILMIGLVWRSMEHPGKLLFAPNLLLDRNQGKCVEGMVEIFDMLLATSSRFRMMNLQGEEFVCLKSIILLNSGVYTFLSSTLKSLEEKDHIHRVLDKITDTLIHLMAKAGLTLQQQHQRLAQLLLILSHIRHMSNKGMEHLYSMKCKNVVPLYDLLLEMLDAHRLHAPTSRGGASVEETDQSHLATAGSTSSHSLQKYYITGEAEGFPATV
chicken Estrogen Receptor (ESR1), ESR1 (gene 396099), sequence (P06212 whole entry, looked up, the tested form may be a part): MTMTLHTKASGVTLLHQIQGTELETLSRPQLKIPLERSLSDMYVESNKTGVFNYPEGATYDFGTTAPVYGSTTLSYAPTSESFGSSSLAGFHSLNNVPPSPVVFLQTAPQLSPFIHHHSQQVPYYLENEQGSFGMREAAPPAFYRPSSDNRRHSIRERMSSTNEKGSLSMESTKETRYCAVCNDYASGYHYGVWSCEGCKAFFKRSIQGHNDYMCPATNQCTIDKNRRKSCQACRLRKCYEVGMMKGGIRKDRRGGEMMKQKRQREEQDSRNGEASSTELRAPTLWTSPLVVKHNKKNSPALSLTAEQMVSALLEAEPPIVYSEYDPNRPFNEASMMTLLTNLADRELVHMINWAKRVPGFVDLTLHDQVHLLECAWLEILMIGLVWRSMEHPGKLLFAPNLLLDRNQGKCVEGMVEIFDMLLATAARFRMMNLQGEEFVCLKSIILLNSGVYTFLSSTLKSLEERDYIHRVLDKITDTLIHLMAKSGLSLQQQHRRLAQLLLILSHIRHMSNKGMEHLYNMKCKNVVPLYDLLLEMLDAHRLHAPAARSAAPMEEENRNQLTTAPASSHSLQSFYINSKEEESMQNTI
zebrafish Estrogen Receptor (ESR1), esr1 (gene 259252), sequence (P57717 whole entry, looked up, the tested form may be a part): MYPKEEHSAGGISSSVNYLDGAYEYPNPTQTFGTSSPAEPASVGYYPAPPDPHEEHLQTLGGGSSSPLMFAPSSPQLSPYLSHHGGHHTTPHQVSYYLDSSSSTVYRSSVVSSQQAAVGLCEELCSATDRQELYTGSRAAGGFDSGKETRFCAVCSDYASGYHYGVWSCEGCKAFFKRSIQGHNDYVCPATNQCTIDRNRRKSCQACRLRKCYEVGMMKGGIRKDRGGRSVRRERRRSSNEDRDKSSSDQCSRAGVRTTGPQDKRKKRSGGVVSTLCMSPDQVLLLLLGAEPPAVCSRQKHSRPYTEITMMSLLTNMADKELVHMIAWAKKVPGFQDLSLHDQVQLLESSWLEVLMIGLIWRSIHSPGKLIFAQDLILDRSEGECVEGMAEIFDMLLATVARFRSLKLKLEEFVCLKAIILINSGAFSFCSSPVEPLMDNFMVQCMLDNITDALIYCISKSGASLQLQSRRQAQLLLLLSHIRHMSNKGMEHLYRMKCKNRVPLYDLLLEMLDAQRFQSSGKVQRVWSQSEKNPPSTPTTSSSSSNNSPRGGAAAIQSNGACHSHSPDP

The term AC50 denotes the midpoint of the concentration-response curve, whichever way the signal moves. For the compound `CC1(C)CCC(Cc2ccc(Cl)cc2)C1(O)Cn1cncn1` (stereo not drawn), the outcome in [1], in experiment [3], in experiment [6], in [7], in experiment [8] and in experiment [9] was inactive. The compound was called inactive in experiment [12]. Also, the AC50 is 165 µM (active) in experiment [2]; 27.7 µM (active) in [4]; 26.3 µM (active) in [5]; 1.35 µM (active) in experiment [10]; 5.17 µM (active) in experiment [11].
For the compound `Oc1cccc2cccnc12`, in [1], the call was inactive. Moreover, the concentration at half-maximal activity (AC50) in experiment [6] is 22.3 µM (active) and 6.75 µM (active); in experiment [7], 18.6 µM (active) and 9.5 µM (active).
Take `COP(=O)(OC)O/C(=C\Cl)c1cc(Cl)c(Cl)cc1Cl`: the outcome in [1], in [6], in [10] and in [11] was inactive. The AC50 in [4] was 73.9 µM (active).
For the compound `ClCC(Cl)CCl`, the outcome in experiment [13], in [14] and in experiment [7] was inactive.
As to `CC(C)c1cccc(C(C)C)c1O`, the result in experiment [1], in experiment [6] and in experiment [7] was inactive.
`Cc1ccc(N)cc1Cl`: the compound was classed as inactive in [1], in experiment [6] and in [7].
In the case of `CC1(C)Cc2cccc(O)c2O1`, the compound was called inactive in experiment [1], in experiment [6] and in [7].
Turning to `O=C(Nc1ccc2[nH]ccc2c1)c1cc2cc(F)ccc2n1Cc1cccc(F)c1`, the AC50 in [1] was 33.3 µM (active); in experiment [6], 14.5 µM (active); in experiment [7] it was 10 µM (active).
In the case of `CC(C)(C)c1cc(O)ccc1O`, the AC50 in experiment [13] was 33.7 µM (active); in experiment [15] it was 35.8 µM (active); in [1], 79.7 µM (active) and 80.7 µM (active); in experiment [4], 20 µM (active); in [5], 22.4 µM (active); in experiment [6], 90.9 µM (active). Further, the AC50 was 86.2 µM (active) in [7], 8.92 µM (active) in experiment [10], 8.75 µM (active) in experiment [11] and 8.26 µM (active) in experiment [12]. In addition, the call in experiment [16], in [17], in experiment [18], in experiment [1], in experiment [3] and in [8] was inactive. The call in experiment [9] was inactive.
With `Cc1ccccc1N`, the call in experiment [1], in [6] and in experiment [7] was inactive.
Turning to `CC(C)(C)CC(C)(C)c1ccc(O)cc1`, the outcome in [1], in experiment [2] and in experiment [9] was inactive. For the same compound, the AC50 in experiment [4] was 1.7 µM (active); in experiment [5], 2.75 µM (active); in experiment [6] it was 10.4 µM (active); in [7], 8.78 µM (active); in experiment [8], 1.86 µM (active); in experiment [10] it was 2.21 µM (active). In addition, in experiment [12], the AC50 was 2.15 µM (active).
For `CCOP(=S)(OCC)SCSP(=S)(OCC)OCC`, the call in [1] and in experiment [6] was inactive. In addition, the AC50 in experiment [7] was 67 µM (active).
